The list is not random: actives were taken first. Their share in the collection is about 2.3%.
Giardia kill: Small Molecules that selectively kill Giardia lamblia: qHTS; Giardia lamblia trophozoite viability; activity change, % at 7.66 µM, hits read low; hit rate 0.15% among 340,000; in the data active = activity change below about -80%; inconclusive = between about -30% and that limit;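 also: parasites exposed to compound for two days anaerobically before the ATP read; % is scaled to controls: 0 for no effect and ±100 for the full control effect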
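Luminescent ATP signal served as the viability read-out, measured 15-30 min after adding ATP detection reagent to trophozoites that had been incubated with compounds for 48 hrs at 37 deg C anaerobically at 100 cells/well.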
Apoferritin bind: qHTS Assay for Identification of Novel General Anesthetics. Ferritin light chain (Equus caballus), P02791. apoferritin/1-aminoanthracene competitive binding, fluorescence. Potency, µM (highest dose often 77.5 µM), inactives show at the highest dose activity change, negative = displacement, hits mostly inhibitors. hit rate 0.074% among 350,000. AID 485281, 2010; also: potency is read from the fitted curve at half-maximal effect; % is scaled to controls: 0 for no effect and ±100 for the full control effect; nearly all actives have a fitted effect of over 20% in size
Target sequence (P02791 2-175 limits assumed): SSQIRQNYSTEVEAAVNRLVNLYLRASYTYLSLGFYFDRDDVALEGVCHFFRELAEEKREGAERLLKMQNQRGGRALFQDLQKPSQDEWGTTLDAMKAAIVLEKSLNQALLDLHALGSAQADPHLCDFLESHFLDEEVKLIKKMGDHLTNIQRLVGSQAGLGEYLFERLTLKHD
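10 uM apoferritin + 50% sat. 1-AMA, PBS; cpd 10 min RT; Ex380/Em535 endpoint; normalized to free probe vs complex; 4-param Hill fit; propofol titration as pos. ctrl.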
A549 viability: Nrf2 qHTS screen for inhibitors: counterscreen for cytotoxicity; A549 ARE-Fluc cells, CellTiter-Fluor viability, 18-24 h; Potency, µM (doses to about 46 µM), for the others: at the top dose activity change, negative = cytotoxicity, usual class: inhibitors; AID 504648, 2011; hit rate 0.16% among 390,000; also: potency is read from the fitted curve at half-maximal effect; % is scaled to controls: 0 for no effect and ±100 for the full control effect
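A549 ARE-Fluc cells in 5% FBS OPTI-MEM, 5000 cells/well, rested 2 h then exposed to compounds in concentration-response for 18-24 h at 37 °C. Viability by CellTiter-Fluor fluorescence (Ex 405/Em 525) after 30 min; luciferase luminescence (BugLite, 15 min, RT) read afterwards.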
mIDH1 inhibitor: qHTS for Inhibitors of mutant isocitrate dehydrogenase 1 (IDH1): qHTS. Potency, µM (titrated, usually from 76.6 µM), inactives show at the top dose activity change, negative = inhibition, usual class: inhibitors. hit rate 0.093% among 390,000. IDH1-R132H enzyme, NADPH consumption, diaphorase/resazurin fluorescence; also: potency is read from the fitted curve at half-maximal effect; % is scaled to controls: 0 for no effect and ±100 for the full control effect; nearly all actives have a fitted effect of over 65% in size
Target sequence (O75874 whole entry R132H, stated change not applied): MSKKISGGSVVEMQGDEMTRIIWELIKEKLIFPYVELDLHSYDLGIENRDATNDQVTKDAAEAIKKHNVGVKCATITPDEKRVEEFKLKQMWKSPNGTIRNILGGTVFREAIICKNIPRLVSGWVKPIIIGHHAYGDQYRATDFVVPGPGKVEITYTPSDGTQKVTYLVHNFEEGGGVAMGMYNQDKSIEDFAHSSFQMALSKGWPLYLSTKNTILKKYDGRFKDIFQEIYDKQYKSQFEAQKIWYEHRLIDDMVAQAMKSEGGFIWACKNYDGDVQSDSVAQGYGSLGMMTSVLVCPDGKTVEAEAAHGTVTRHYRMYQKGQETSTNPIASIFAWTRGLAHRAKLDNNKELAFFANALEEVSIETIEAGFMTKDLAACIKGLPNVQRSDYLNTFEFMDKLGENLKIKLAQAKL
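IDH1-R132H (0.5 ug/mL dispensed) in pH 7.5 Tris buffer was preincubated 30 min with compound, then given a substrate mix of 0.016 mM NADPH and 2 mM alpha-KG for 80 min at room temperature; remaining NADPH was read by diaphorase/resazurin fluorescence.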
Nrf2 inh: Nrf2 qHTS screen for inhibitors; hit rate 2.1% among 360,000; A549 ARE-Fluc reporter, luciferase luminescence, 18-24 h; Potency, µM (series often up to 46 µM), for inactives: at the top dose activity change, negative = inhibition, hits mostly inhibitors; also: potency is read from the fitted curve at half-maximal effect; % is scaled to controls: 0 for no effect and ±100 for the full control effect; nearly all actives have a fitted effect of over 60% in size
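Reporter: ARE-Fluc in A549. Exposure: 18-24 h, 37 °C, 5% CO2, 5% FBS OPTI-MEM. Readouts: fluorescent cytotoxicity (CellTiter-Fluor), then luminescent Nrf2 signal after BugLite.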
Nrf2 ARE act: qHTS of Nrf2 Activators | AID 624171, 2012 | AREc32 ARE-luciferase reporter (MCF7-derived line), luminescence, 24 h | hit rate 0.31% among 410,000 | Potency, µM (titrated, usually from 46.1 µM), for the others: top-dose activation, usual class: activators; also: potency is read from the fitted curve at half-maximal effect; % of control where 0% means no effect; nearly all actives have a fitted effect of over 65% in size
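For detection, Steady-Glo was added and plates sat 30 min at RT; before that, AREc32_Fluc cells grown overnight in OPTI-MEM/5% FBS had been treated with 23 nL compound for 24 hr at 37 deg C.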
* hit, by the source's call; ? = inconclusive; . = not tested or not shown; [ ] = dose if it differs, or a comment. Unless noted, calls follow the shape of the dose curve; as a rule, active = well fitted curve in the direction sought with a large enough effect; inconclusive = small, poorly fitted or top-dose-only effect, or another doubt; inactive = no such curve, though single readings can be large; an effect the other way counts as inactive or inconclusive.

SMILES	Giardia kill	Apoferritin bind	A549 viability	mIDH1 inhibitor	Nrf2 inh	Nrf2 ARE act
Cc1cccc(NC(=O)CSc2nc3c(oc4ccccc43)c(=O)n2C(C)C)c1	.	-9%	-17%	-2%	?	0%
Cc1cc(Br)cn2c(Cc3ccccc3)c(-c3ccco3)nc12	.	.	.	.	.	10µM*
CC[C@H](C)[C@H](NC(=O)[C@H](CO)NC(=O)[C@H](CC(C)C)NC(=O)[C@H](CO)NC(=O)[C@@H]1CCCN1C(=O)[C@H](CC(N)=O)NC(=O)[C@@H](N)CC(=O)O)C(=O)N[C@@H](CC(=O)O)C(=O)N[C@@H](CC(C)C)C(=O)N[C@H](C(=O)N[C@@H](Cc1ccccc1)C(=O)N[C@@H](Cc1cnc[nH]1)C(=O)N[C@@H](CC(C)C)C(=O)N[C@@H](CC(C)C)C(=O)N[C@@H](CCCNC(=N)N)C(=O)N[C@H](C(=O)N[C@@H](CC(C)C)C(=O)N[C@@H](CC(C)C)C(=O)N[C@@H](CCC(=O)O)C(=O)N[C@@H](CC(C)C)C(=O)N[C@@H](C)C(=O)N[C@@H](CCCNC(=N)N)C(=O)N[C@H](C(=O)N[C@@H](CCC(N)=O)C(=O)N[C@@H](CO)C(=O)N[C@@H](CCC(N)=O)C(=O)N[C@@H](CCCNC(=N)N)C(=O)N[C@@H](CCC(=O)O)C(=O)N[C@@H](CCCNC(=N)N)C(=O)N[C@@H](C)C(=O)N[C@@H](CCC(=O)O)C(=O)N[C@@H](CCC(N)=O)C(=O)N[C@@H](CC(N)=O)C(=O)N[C@@H](CCCNC(=N)N)C(=O)N[C@H](C(=O)N[C@H](C(=O)N[C@@H](Cc1ccccc1)C(=O)N[C@@H](CC(=O)O)C(=O)N[C@@H](CO)C(=O)N[C@H](C(N)=O)C(C)C)[C@@H](C)CC)[C@@H](C)CC)[C@@H](C)O)[C@@H](C)O)[C@@H](C)O	.	-19%	.	.	.	.
Cc1ccc(NC(=O)COc2cccc(-n3cnnn3)c2)cc1S(=O)(=O)N1CCOCC1	-4	.	0%	-3%	23µM*	1%
COc1ccc(CN2[C@@H](CC(C)=O)c3ccc(/C=C/C(C)=O)cc3S2(=O)=O)cc1	8	.	0%	-9%	4%	23%
O=C(CCCn1c2ccccc2c(=O)c2ccccc21)Nc1cccc(Cl)c1	.	70%	-7%	3%	?	-2%
Cc1ccc(-n2c(SCc3nc(-c4ccc(Cl)cc4)no3)nnc2-c2ccncc2)cc1	.	?	-24%	-6%	23µM*	5%
COc1ccc(-c2nc(Cn3c(SCc4cccc(F)c4)nc4cccnc43)c(C)o2)cc1	.	-1%	-25%	-9%	21µM*	-1%
COC(=O)c1sc2cccc(F)c2c1S(=O)(=O)NCc1ccc(Cl)cc1	.	-3%	-1%	-13%	-19%	11µM*
COc1ccc(NS(=O)(=O)c2ccc3c(c2)OCCO3)cc1OC	-22	-3%	-12%	-2%	21µM*	0%
CCOC(=O)c1[nH]c2c(c1-c1ccccc1)C(=O)CC(c1ccc(OC)c(OC)c1)C2 (configuration not stated)	11	-15%	0%	-6%	21µM*	1%
Cc1cc(C)c(N=C2C(=O)Nc3ccccc32)c(C)c1	34	-5%	2%	6%	-17%	6%
O=c1oc2ccccc2c(Nc2ccc(Cl)cc2)c1[N+](=O)[O-]	11	-20%	-4%	-4%	16µM*	14%
O=S(=O)(c1ccccc1)N1CCC(Oc2ccc(-n3cnnn3)cc2)CC1	7	-4%	-6%	-6%	?	3%
N#C/C(=C/c1ccc(Sc2nc3ccccc3[nH]2)o1)c1cccc(Br)c1	12	66%	?	1%	16µM*	6%
COC(=O)c1ccc(C2NC(=S)N(c3ccccc3)C(C)=C2C(=O)Nc2ccccc2OC)cc1 (configuration not stated)	-2	-22%	.	6%	?	0%
CN(CC(=O)Nc1ccc(Cl)c(C(F)(F)F)c1)C(=O)c1ccc(OCC2CCCO2)cc1 (configuration not stated)	16	.	?	3%	16µM*	3%
O=C(/C=C\c1ccco1)NC(=S)Nc1ccccc1O	-9	-6%	-1%	7%	10%	7.1µM*
Cc1ccc(C(=O)n2nc(C)c(S(=O)(=O)N3CCOCC3)c2C)cc1	.	-2%	-1%	23%	.	-1%
O=C(CSc1nccn1C1CCCC1)Nc1cccc(F)c1	.	5%	1%	-2%	.	4%
O=[N+]([O-])c1ccc(CN2CCN(c3ccc(Cl)cc3)CC2)o1	-94*	-5%	7%	-15%	9%	0%[9.22 µM]
Cn1c(N)c(C(=O)COC(=O)c2cc(C(F)(F)F)nc3ccccc23)c(=O)n(Cc2ccccc2)c1=O	-17	-21%	13%	-8%	21µM*	-1%
CCOc1ccc(NC(=O)Cn2c(=O)n(-c3ccccc3)c(=O)c3ccc(C(=O)NCc4ccc5c(c4)OCO5)cc32)cc1	.	-22%	-27%	-5%	?	0%
CC(C)(C)c1ccc(/C=N/NC(=O)Cc2c[nH]c3ccccc23)cc1	-1	?	?	-6%	26µM*	3%
COc1ccc(S(=O)(=O)N(C)c2ccc(C(=O)N3CCCCC3)cc2)cc1	-15	-9%	-10%	7%	?	0%
SMILES	Giardia kill	Apoferritin bind	A549 viability	mIDH1 inhibitor	Nrf2 inh	Nrf2 ARE act
CCN(CC)S(=O)(=O)c1ccc(C)c(NC(=S)N2CCN(C/C=C/c3ccccc3)CC2)c1	17	2%	-16%	-5%	12µM*	1%
CC(C)N(Cc1ccccc1)C(=O)c1nc(-c2ccc(Cl)cc2)n2c1CCCCC2	.	92%	-13%	-11%	21µM*	1%
COc1ccc(CNC(=O)CCCN2C(=O)CSc3c2c(C)nn3-c2ccccc2)cc1	.	-5%	0%	-7%	-28%	0%
CCCN1CNc2c(c(=O)[nH]c(=S)n2CCc2ccccn2)C1	5	.	9%	.	5%	.
CCc1ccc2oc(-c3cc(N=Cc4cccc(OC)c4O)ccc3O)nc2c1	-12	6%	-11%	14%	?	10µM*
Nc1c(-c2nc(-c3ccc4c(c3)OCO4)cs2)c2ccccn2c1C(=O)c1ccccc1	.	-1%	0%	.	-15%	0%
Cc1cc(N2C3CCC2CC(O)(c2ccc(F)cc2)C3)nc(-c2ccccc2)n1 (configuration not stated)	-4	1%	?	-1%	23µM*	4%
O=C1CCC2=C1C(c1ccccc1Cl)N=C(Nc1nc3ccccc3o1)N2 (configuration not stated)	.	.	2%	.	18%	.
CC1CN(C(=O)Nc2ccc(C(=O)NCc3ccccc3F)cc2)c2ccccc2S1 (configuration not stated)	.	48%	14%	28%	0%	3%
Nc1cc(-c2ccccc2)nn1S(=O)(=O)c1ccc(F)cc1	-15	-20%	-2%	-3%	18µM*	0%
CCN1C(=O)/C(=C/C=C2\C=CN(CC)c3ccccc32)SC1=S	-21	-9%	-14%	4%	6%	1%
Cc1cc(C)cc(OCC(=O)N2CCCCCC2)c1	5	?	-1%	0%	11%	0%
C=CCNC(=S)NNC(=O)c1ccc(OCCC)cc1	-20	-1%	-7%	5%	-3%	0%
COc1ccc([C@H]2CC(=O)C[C@@H](CCn3cc(Cc4ccccc4)nn3)O2)cc1	.	.	.	.	.	0%
CN1/C(=C\C(=S)NC(=O)c2cccc(Br)c2)C(C)(C)c2ccccc21	3	-8%	-14%	3%	21µM*	3%
COc1ccc(C(=O)N(Cc2ccccc2)Cc2ccccc2)c(O)c1	.	.	-3%	.	?	.

Source: PubChem BioAssay (National Center for Advancing Translational Sciences (NCATS))
